According to PubChem BioAssay (NCI):
About 83,000 compounds went through this panel and 20% of them were active in at least one assay; those are over-represented in the sample as a whole.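 Negative percent growth values reflect cell death: -40 means 40% of the cells present at the start died, and -100 means all died.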 Values without a mark were called inactive. Activity calls are given as the source filed them.

tested on: A549/ATCC NSCLC; test: NCI-60 one-dose screen, 48 h (100 = growth as untreated, 0 = no growth, -100 = all killed); settings: 10 µM unless noted
Method: Growth inhibition of the A549/ATCC human Non-Small Cell Lung tumor cell line is measured as a screen for anti-cancer activity. Cells are grown in 96 well plates and exposed to the test compound for 48 hours. Compounds are tested at a single concentration, which is 10^-5 M for most compounds. The reported endpoint is percent growth (GI% or GIPRCNT), where numbers from 0 - 100% represent growth inhibition, and numbers from -100% - 0 represent cell death. For example, a value of 40 represents 60% growth inhibition. A value of 0 means no net growth occurred over the course of the experiment. A value of -40 indicates 40% of cells at the beginning of the experiment died by the end of the experiment. A value of -100 means all cells are dead at the end of the experiment.
NCI-60 Human Tumor Cell Lines Screen was performed using the standard one-dose NCI protocol, which is described in more detail at https://dtp.cancer.gov/discovery_development/nci-60/default.htm.
Compounds with GIPRCNT values below 10 were considered active. Activity score was based on GIPRCNT using the following formula: […]
Score is 0 for GIPRCNT values of 100 or above, 50 for GIPRCNT values of 0, and 100 for GIPRCNT values of -100.

| SMILES | growth |
| --- | --- |
| COc1ccc(C2=NN(c3ccc(S(N)(=O)=O)cc3)C(c3cn(-c4ccccc4)nc3-c3ccc(Cl)cc3)C2)cc1 (stereo not given) | 74.6% |
| Nc1ccccc1C#C/C=C\C#Cc1cccc(O)c1 | 64.5% |
| COc1ccc(-c2nc3sccn3c2-c2ccnc(NCCCNS(=O)(=O)c3ccc(C)cc3)n2)cc1 | 38.8% |
| CCCCCCCCCCC/C=C\C[C@H](O)C/C=C1/C(=O)C=C[C@@H]1C/C=C\CCCC(=O)OC | 15.6% |
| COc1ccc(/C=C/c2nc(N3CCOCC3)c3cc(F)c(F)cc3n2)cc1OC | 30.9% |
| CN1C(=O)[C@H]2c3c1cccc3[C@@]13NC(=O)O[C@H]1[C@H](CCC3(C)C)C2(C)C | 93.7% |
| Clc1ccc(/C=C/c2nc(N3CCOCC3)c3nc(Cl)c(Cl)cc3n2)cc1 | 107% |
| Cc1oc2ncnc(Nc3ccccc3)c2c1C(=O)NCCO | 98.1% |
| COc1ccc(/C=N/NC(=O)Cn2c(Cc3cccc4ccccc34)nc3ccccc32)cc1 | 95% |
| COc1cc(CNC(=O)CSc2nc3ccccc3c(=O)n2Cc2cc(OC)c(OC)c(OC)c2)cc(OC)c1OC | 97% |
| O=C(O)Cc1ccc2c(c1)Cc1cccnc1O2 | 96.1% |
| O=C(O)c1cn(C2CC2)c2cc(N3CCN(S(=O)(=O)c4ccc(Cl)c(Cl)c4)CC3)c(F)cc2c1=O | 6.02% (active) |
| CCCn1c(=S)sc2c(Cl)nc(C)nc21 | 117% |
| Clc1ccc2c(c1)NC1(CCSc3ccccc31)n1nccc1-2 (stereo not given) | 90% |
| Nc1c(C(=O)Nc2cccc(Cl)c2Cl)sc2nc3c(cc12)C(=O)CCC3 | 37.5% |
| Nc1c(C(=O)Nc2cccc([N+](=O)[O-])c2)sc2nc3c(cc12)C(O)CCC3 (stereo not given) | 39.2% |
| CC(Br)C(O)c1cc2c(cc1Br)OCO2 (stereo not given) | 103% |
| COc1ccc(/C(=N/O)c2cc(OC)c(OC)c(OC)c2)c(OC)c1N | 45.6% |
| CCC(=O)Oc1cc(/C=C/C(=O)O[C@H]2C[C@H]3CN4CCc5c([nH]c6cc(OC)ccc56)[C@@H]4C[C@@H]3[C@@H](C(=O)OC)[C@@H]2OC)ccc1OC | 80.5% |
| O=S(=O)(NCCCNc1nccc(-c2c(-c3ccccc3)nc3sccn23)n1)c1ccc(F)cc1 | 43.6% |

| SMILES | growth |
| --- | --- |
| CCSc1nnc(NC(=O)Cc2ccc(Cl)cc2)s1 | 106% |
| COc1cc2c(cc1OC)C1(C)N(CC2)C(=O)OC1(C)C (stereo not given) | 102% |
| COc1ccc(-n2c(C)cc(-c3ccccc3)c2C)cc1 | 40.7% |
| N#Cc1ccc(NC(=O)c2ccc3cccnc3c2O)cc1 | 15.1% |
| CNC(=O)Cc1nc(-c2cccc(NS(=O)(=O)c3c(F)cccc3F)c2F)c(-c2ccnc(Nc3ccccc3)n2)s1 | 55.3% |
| COc1cc(C2C=C(C)N=C3SC(C)=NN32)cc(OC)c1OC (stereo not given) | 103% |
| Cc1cccc(-n2c(C)nc3ccc(NC(=O)NCCCl)cc3c2=O)c1 | 101% |
| COc1ccc(C(=O)/C=C/c2cc(C(=O)c3cc(OC)c(OC)c(OC)c3)ccc2OC)cc1 | 85.3% |
| Cc1cc(Nc2nc(-c3ccc(F)cc3)nc3ccccc23)n[nH]1 | 13.8% |
| O=S(=O)(NCCCNc1nccc(-c2c(-c3ccc(F)c(O)c3)nc3sccn23)n1)c1ccc(Cl)cc1 | 76.9% |
| C=C1C(=O)O[C@H]2[C@H]1CC/C(COC(=O)NCCc1cccc(OC)c1)=C\CC[C@@]1(C)O[C@@H]21 | 79.2% |
| Cc1ccc2c(c1)C(C)Cc1c(ncnc1-n1cnc3ccccc31)N2C (stereo not given) | 31% |
| Cc1cc2c(c(=O)o1)C(c1ccc(OC(=O)N3CCOCC3)cc1)C(C#N)=C(N)O2 (stereo not given) | 100% |
| CC(C)(C)OC(=O)N1C/C(=C\c2cccs2)C(=O)/C(=C/c2cccs2)C1 | 86.9% |
| COc1cc(OC)c(C(=O)/C=C/c2cccc(C#N)c2)c(OC)c1 | 2.27% (active) |
| O=c1cc(C2NCCc3c2[nH]c2ccccc32)c2c(ccc3ccccc32)o1 (stereo not given) | 67.9% |
| N#Cc1c(NC(=O)c2ccc([N+](=O)[O-])o2)[n+]([O-])c2cc(F)c(F)cc2[n+]1[O-] | 116% |
| CC(=O)/C=C/c1cc2cc(Cl)ccc2[nH]c1=O | 85.2% |
| COc1cccc(-n2cc(-c3nc(Cl)c4ccccc4n3)nn2)c1 | 92.7% |
| COC1=CC(c2ccc[nH]2)=N/C1=C\c1[nH]c(C)c(CCCn2cc(CCCCCCCCC[C@@H]3Cc4cc(O)ccc4C4CC[C@]5(C)[C@@H](O)CC[C@H]5C43)nn2)c1C (stereo not given in full) | 48.3% |
